# Source: article PMC8384837, “Expanding the binding specificity for RNA recognition by a PUF domain”
# Target: PUM1 PUF domain R4-SMV (Homo sapiens, UniProt Q14671 828-1176, N971S;H972M;Q975V)
# Test: yeast three-hybrid, YBZ-1, SC-Leu-His + 0.5 mM 3-AT, 4 days
# Settings: tags: N-Gal4 AD-HA kept; label: inside an RPR1-promoter hybrid RNA with tandem MS2 sites; ssRNA
# Method in brief: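 Repeat regions from input (SC-Leu) and selection (SC-Leu-His + 0.5 mM 3-AT) plates were PCR-amplified and Illumina-sequenced after four days of growth. The cells were strain YBZ-1 with a LexA–MS2 coat fusion and a HIS3 reporter, co-expressing Pumilio-1 PUF domain libraries and matching RNA elements from a centromeric plasmid. The interaction score is the log change in variant frequency from input to selection, taken in log2 with a pseudocount of 1 for absent variants.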
# Sequence of PUM1 PUF domain R4-SMV (Q14671 828-1176 N971S/H972M/Q975V): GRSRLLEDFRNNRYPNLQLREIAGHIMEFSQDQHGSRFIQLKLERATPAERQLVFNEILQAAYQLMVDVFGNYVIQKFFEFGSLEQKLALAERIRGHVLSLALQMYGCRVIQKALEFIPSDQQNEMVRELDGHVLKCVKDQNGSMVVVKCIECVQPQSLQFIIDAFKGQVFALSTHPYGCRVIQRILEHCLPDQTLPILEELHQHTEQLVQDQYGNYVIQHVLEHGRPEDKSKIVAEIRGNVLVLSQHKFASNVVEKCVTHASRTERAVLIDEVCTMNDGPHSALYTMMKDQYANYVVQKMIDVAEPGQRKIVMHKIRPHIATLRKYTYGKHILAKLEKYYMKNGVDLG
row,Sequence,binding signal
1,GGCUAGAACUAGUGGAUCCCCCGGCGCCCGGCGGCUCGAGCCCGGGUAAGUGUACAUAGUCUGCAUGCCGCCGGGCGCCAUGCCUGCAGGUCGACUCUAGAAAACAUG,0.58 log2 enrichment (interaction score)
2,GGCUAGAACUAGUGGAUCCCCCGGCGCCCGGCGGCUCGAGCCCGGGUAAGUGUAAAUAGUCUGCAUGCCGCCGGGCGCCAUGCCUGCAGGUCGACUCUAGAAAACAUG,3.8 log2 enrichment (interaction score)
3,GGCUAGAACUAGUGGAUCCCCCGGCGCCCGGCGGCUCGAGCCCGGGUAAGUGUAUAUAGUCUGCAUGCCGCCGGGCGCCAUGCCUGCAGGUCGACUCUAGAAAACAUG,2.15 log2 enrichment (interaction score)
